# Shown are actives, neighbours in structure and some others; about 1.7% of the full set was active somewhere.
# HEK293 tox = qHTS of GLP-1 Receptor Inverse Agonists: Cytotox Screen. 0.13% of 410,000 active. Potency, µM (series often up to 38.3 µM), without a hit: top-dose activity change, negative = inhibition, hits mostly inhibitors. HEK293 cAMP-luciferase reporter cells, luminescence, 24 h;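 further: loss of luciferase light is scored as toxicity; on the % scale 0 is the no-effect control and ±100 the full control effect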
#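 A 23 nL compound transfer followed 12 hours of cell culture at 37 deg C; exposure then lasted 24 hr. Luciferase assay detection reagent was dispensed and plates read for luminescence after a 12 min room-temperature wait.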
# PTHR1 agonist = qHTS for PTHR1 Agonists: Primary Screen; AID 743266, 2014; 0.075% of 410,000 active; Potency, µM (titrated, usually from 115 µM), without a hit: top-dose activation, most hits filed as activators; HEK293 GP2 PTHR1 cells, GloSensor cAMP luminescence, 1 h; Parathyroid hormone/parathyroid hormone-related peptide receptor (Homo sapiens), Q03431; further: nearly all actives have a fitted effect of over 55% in size
# Target sequence (Q03431 whole entry, looked up): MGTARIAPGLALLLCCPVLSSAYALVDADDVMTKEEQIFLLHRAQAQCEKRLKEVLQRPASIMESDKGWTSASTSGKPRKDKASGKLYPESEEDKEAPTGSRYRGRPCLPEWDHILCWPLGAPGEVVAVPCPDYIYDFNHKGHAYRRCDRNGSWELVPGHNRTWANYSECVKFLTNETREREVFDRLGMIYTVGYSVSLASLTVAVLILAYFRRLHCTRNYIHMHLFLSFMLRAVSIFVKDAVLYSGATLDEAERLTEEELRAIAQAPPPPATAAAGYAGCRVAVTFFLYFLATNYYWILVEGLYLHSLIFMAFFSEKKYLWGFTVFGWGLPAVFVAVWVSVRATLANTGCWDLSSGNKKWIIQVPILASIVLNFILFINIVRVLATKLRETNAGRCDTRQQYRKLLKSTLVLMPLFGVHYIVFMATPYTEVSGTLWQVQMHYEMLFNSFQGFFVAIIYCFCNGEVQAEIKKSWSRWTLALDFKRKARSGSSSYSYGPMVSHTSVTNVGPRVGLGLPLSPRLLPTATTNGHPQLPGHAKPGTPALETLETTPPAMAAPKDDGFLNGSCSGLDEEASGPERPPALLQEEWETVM
#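 HEK-293-derived GP2 cells expressing PTHR1 and a GloSensor cAMP reporter, 3,000/well, plated overnight, given luciferin plus IBMX (each 0.5 mM as added) for 1 h at 37 °C, then compound for 1 h at 37 °C. Luminescence was read after 15 min at room temperature.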
# GLP-1R inv ag = qHTS of GLP-1 Receptor Inverse Agonists (Inhibition Mode); 1.6% of 410,000 active; Potency, µM (top dose mostly 38.3 µM), for inactives: top-dose activity change, negative = inhibition, most hits filed as inhibitors; HEK293 GLP-1R CRE-luciferase, luminescence, 24 h; GLP-1R form is constitutively active; further: on the % scale 0 is the no-effect control and ±100 the full control effect; nearly all actives have a fitted effect of over 55% in size
#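 Inverse agonism was detected as reduced cAMP-driven luciferase luminescence after 24 h compound treatment. The cells were HEK293 clones expressing constitutively active human GLP-1R with the reporter. Reporter-only and GPR119 cell lines served as counterscreen controls.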
# GLP1R ag = qHTS of GLP-1 Receptor Agonists. Glucagon-like peptide 1 receptor (Homo sapiens), P43220. HEK293 GLP-1R CRE-luciferase, luminescence, 4-6 h; cells express a hypersensitive GLP-1R form. Potency, µM (top dose mostly 45.6 µM), inactives show top-dose activation, most hits filed as activators. 0.007% of 380,000 active; further: % of control where 0% means no effect
# Starred values were filed as active, the others as inactive; i = inactive; ? = inconclusive; . = no result given; [ ] = another dose, or the depositor's remark. The call rests on the fitted dose curve; in most records, active means well fitted curve in the direction sought with a large enough effect; inconclusive means small, poorly fitted or top-dose-only effect, or another doubt; inactive means no such curve, though single readings can be large; an effect the other way counts as inactive or inconclusive. Potency means the concentration at half of the fitted maximal effect.
SMILES,HEK293 tox,PTHR1 agonist,GLP-1R inv ag,GLP1R ag
Cc1ccc(-n2nnnc2SCCNS(=O)(=O)c2ccccc2)cc1C,3.6%,27.9%[57.5 µM],11.2µM*,4.0%
CC1=CC(C)(C)Nc2ccc(Cc3ccc4c(c3)C(C)=CC(C)(C)N4)cc21,-15.4%,-34.0%,2.82µM*,-0.6%
Cc1ccc(C)c(N/C(N)=N/c2nc(C)cc(C)n2)c1,?,-64.2%,8.91µM*,-30.1%
Cc1nn(Cc2c(Cl)cccc2Cl)c(C)c1NC(=O)CCCn1nc([N+](=O)[O-])c(Cl)c1C,-3.0%,-11.7%,2.51µM*,9.2%
O=c1oc2ccccc2n1CCn1c2ccccc2c2nc3ccccc3nc21,-7.6%,i,2.2%,-7.7%
CCOC(=O)C1(Cc2ccc(OC)cc2)CCN(C(=O)c2ccoc2C)CC1,1.3%,-41.8%,?,-5.7%
CC(C)NC(=O)Cc1csc2nc(-c3ccccc3)cn12,1.0%,-17.7%,6.6%,.
COc1ccccc1NS(=O)(=O)c1cc(C(=O)N2CCN(C/C=C/c3ccccc3)CC2)ccc1C,-11.1%,-5.6%,10µM*,-0.8%
CCOc1ccccc1NC(=O)C1CCN(S(=O)(=O)c2ccc3[nH]c(=O)oc3c2)CC1,-1.8%,i,-1.1%,.
Cc1[nH]c(=S)c(C#N)c(C)c1CC(=O)c1ccc(Br)cc1,-1.6%,14.1µM*,-19.0%,0.0%
Cc1cc(C)c(NC(=O)c2nc3ccccc3nc2N2CCCCC2)c(C)c1,0.0%,i,0.9%,.
Cc1ccc(Cn2c(C)c(CNCCCc3ccccc3)c(C(=O)O)c2C)cc1,-6.8%,-15.2%,7.6%,.
Cc1ccc(CSC2=NC(C)(C)Nc3ccccc32)c(C)c1,0.0%,i,10µM*,.
Cc1ccc(S(=O)(=O)N(CC(=O)N/N=C/c2ccco2)c2cc(Cl)cc(Cl)c2)cc1,?,-7.5%,6.31µM*,3.8%
CCCCn1c(C23CC4CC(CC(C4)C2)C3)n[nH]c1=S,-6.2%,i,7.08µM*,-10.6%
CCOc1ccccc1NC(=O)CN1C(=O)COc2ccc(S(=O)(=O)N3CCCCC3)cc21,-5.6%,-8.2%,?,.
O=C(CCCSc1nnnn1-c1cccc2ccccc12)c1ccc(F)cc1,-5.2%,-17.3%,10µM*,9.9%
CCOc1ccccc1NS(=O)(=O)c1c(-c2ccc(C)cc2)csc1C(=O)OC,1.1%,i,11.2µM*,.
COc1cc(C(=O)Nc2nnc(S(=O)(=O)N(C)c3ccccc3)s2)cc(OC)c1OC,-7.8%,-9.7%,15.6%,.
Cc1nn(CC(C)C)c(Cl)c1C(=O)N(c1ccc(Cl)cc1F)S(C)(=O)=O,-11.8%,-11.1%,8.91µM*,-3.2%
O=C1c2cccc(O)c2C(=O)c2c(O)cccc21,.,.,.,2.3%
Cc1c(C(=O)Nc2ccc(C(=O)O)cc2)nnn1-c1ccccc1,2.0%,-23.4%,1.78µM*,.
Cc1noc(C)c1COc1ccccc1C(=O)N(C)CC(=O)Nc1ccc(Cl)c(Cl)c1,-9.5%,-2.4%,10µM*,0.7%
COC(=O)c1c(NC(NC(=O)C(C)C)C(Cl)(Cl)Cl)sc2c1CCC2 (stereo not given),-4.8%,-32.6%,8.91µM*,-2.0%
Cc1ccccc1OCCSc1nc2ccc(NC(=O)c3cccs3)cc2s1,7.3%,i,12.6µM*,.
SMILES,HEK293 tox,PTHR1 agonist,GLP-1R inv ag,GLP1R ag
COc1ccc(C2C(C#N)=C(N)N(N(C)C)C3=C2C(=O)CC(C)(C)C3)cc1OC (stereo not given),-0.3%,i,22.5%,7.7%
CCC1CCCCN1C(=O)Cn1c(=O)n(CC2CCC(C(=O)NC)CC2)c(=O)c2sccc21 (stereo not given),-7.2%,-4.6%,3.4%,.
CC(C)c1ccc(/C=C2\SC(=S)N(CCC(=O)NCCCn3ccnc3)C2=O)cc1,?,?,2.51µM*,-2.2%
COc1cc(NC(=O)c2ccccc2)c(OC)cc1NC(=O)CN1CCCCC1,-5.1%,-1.2%,5.01µM*,?
CC1Cc2cc(/C=C3/SC(=S)NC3=O)ccc2O1 (stereo not given),10µM*,-58.0%,?,2.5%
COc1ccc(CN2CCC(N(CCc3ccccc3)Cc3ccccc3)CC2)c(OC)c1,?,-55.8%,3.16µM*,3.9%
COc1cccc(N/C(SCc2ccccc2Cl)=C(/C#N)C(=O)NCc2cccs2)c1,11.8%,-15.5%,-3.2%,-1.1%
Cc1cc(OCC(O)CN2CCc3ccccc3C2)ccc1Cl (stereo not given),-30.6%,-0.3%,7.08µM*,-5.7%
Cc1cccc(C(=O)Nc2nnc(S(=O)(=O)N3c4ccccc4CC3C)s2)c1 (stereo not given),-12.4%,-94.7%,?,.
O=C(c1cc(Cl)ccc1Cl)N1CCN(c2ccccn2)CC1,-2.8%,i,16.2%,16.2%
COc1ccc(-c2csc(N(CCCN(C)C)C(=O)c3ccccc3C)n2)cc1,?,i,2.82µM*,-3.2%
COC(=O)C1=CN(c2ccc(F)cc2)C=C(C(=O)OC)C1c1cccc([N+](=O)[O-])c1,4.7%,-32.2%,5.62µM*,12.7%
Cc1nc2ccccc2c(=O)n1-c1ccc(NC(=O)c2cccc([N+](=O)[O-])c2)cc1,-15.1%,-26.3%,-25.1%,.
CCc1nc2c(OCc3ccc(C(F)(F)F)cc3)cccn2c1N(C)C(=O)C1CC1,-7.2%,-24.1%,14.1µM*,-7.5%
CCCCNC(=O)Cn1c(=O)cc(C)c2c(C)nn(-c3cccc(Cl)c3C)c21,1.8%,3.7%,-7.9%,.
Cc1ccccc1Oc1cc(-n2ncc(Cl)c(Cl)c2=O)ncn1,3.16µM*,-27.8%,?,-21.5%
CCC(C)NCC(=O)Nc1cc(S(=O)(=O)N(CC)c2ccccc2)ccc1Cl (stereo not given),-2.6%,i,?,6.4%
Cc1ccc(Cc2c(-c3ccc(Cl)cc3)nc3ccc(Cl)cn23)cc1,-26.8%,-36.5%,?,-6.3%
COc1ccc(Cl)cc1NC(=O)CN(C)C1CCCCC1,13.5%,i,?,11.4%
CC1=Nc2nc(N3CCCCCC3)c(C#N)c3c4c(nc(c23)N1)N(c1ccc2ccccc2c1)C(=O)C4,4.5%,i,0.501µM*,-6.4%
Cc1cc(C)cc(-n2c(C)cc(/C=N/NC(=O)CN(c3c(C)cccc3C)S(C)(=O)=O)c2C)c1,-9.0%,-3.8%[57.5 µM],?,3.3%
CCc1ccccc1Nc1nn2c(=O)c3ccc(C(=O)NC4CCC(C)CC4)cc3nc2s1 (stereo not given),-2.6%,i,-18.3%,6.3%
CCn1ccc2c(OCC(=O)Nc3ccccc3C(F)(F)F)cccc2c1=O,-6.0%,-13.2%,3.1%,.
CC(=O)Oc1ccc2c(C)c(CC(=O)N3CCN(C(=O)C4COc5ccccc5O4)CC3)c(=O)oc2c1C (stereo not given),i,-18.6%,-14.4%,4.6%
COc1cc2ccccc2cc1C(=O)N1CCc2ccccc21,?,-26.7%,7.94µM*,2.2%
Cc1ccc(C(C(=O)NC2CCCC2)N(C(=O)Cc2cccs2)c2ccc3c(c2)OCCO3)cc1 (stereo not given),-27.1%,i,10µM*,-1.1%
O=c1c(=O)n(-c2ccc(F)c(F)c2)ccn1Cc1ccc(F)cc1Cl,13.9%,5.2%,11.2%,.
COc1ccc(C(=O)N2CCN(c3nc4c(C)c(Cl)ccc4s3)CC2)c(OC)c1,-3.1%,-20.0%,6.9%,.
Cc1ccc(NC(=O)c2oc3ccccc3c2NC(=O)C23CC4CC(CC(C4)C2)C3)cc1,0.4%,-51.5%,-3.4%,1.8%
Cc1cnc(CN2CCc3c([nH]c4ccccc34)C2CC(C)C)[nH]1 (stereo not given),-15.8%,-8.5%,?,1.6%
